Laboratory results as given in publication PMC4336329 (PLoS ONE, 2015).
About 14,000 (4.5%) of roughly 310,000 compounds showed an effect of 50% or more. Effects have a minus sign here. The sample as a whole holds a higher share of strong results than the screen did.

Target: human ether-à-go-go-related gene (hERG) potassium channel (human, UniProt Q12809)
Assay: primary screen, population patch clamp on CHO cells stably expressing hERG; higher = less effect of the substance
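Also: peak tail current of the secondary pulse compared with the same well before compound.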

Sequence of human ether-à-go-go-related gene (hERG) potassium channel (Q12809 whole entry, looked up): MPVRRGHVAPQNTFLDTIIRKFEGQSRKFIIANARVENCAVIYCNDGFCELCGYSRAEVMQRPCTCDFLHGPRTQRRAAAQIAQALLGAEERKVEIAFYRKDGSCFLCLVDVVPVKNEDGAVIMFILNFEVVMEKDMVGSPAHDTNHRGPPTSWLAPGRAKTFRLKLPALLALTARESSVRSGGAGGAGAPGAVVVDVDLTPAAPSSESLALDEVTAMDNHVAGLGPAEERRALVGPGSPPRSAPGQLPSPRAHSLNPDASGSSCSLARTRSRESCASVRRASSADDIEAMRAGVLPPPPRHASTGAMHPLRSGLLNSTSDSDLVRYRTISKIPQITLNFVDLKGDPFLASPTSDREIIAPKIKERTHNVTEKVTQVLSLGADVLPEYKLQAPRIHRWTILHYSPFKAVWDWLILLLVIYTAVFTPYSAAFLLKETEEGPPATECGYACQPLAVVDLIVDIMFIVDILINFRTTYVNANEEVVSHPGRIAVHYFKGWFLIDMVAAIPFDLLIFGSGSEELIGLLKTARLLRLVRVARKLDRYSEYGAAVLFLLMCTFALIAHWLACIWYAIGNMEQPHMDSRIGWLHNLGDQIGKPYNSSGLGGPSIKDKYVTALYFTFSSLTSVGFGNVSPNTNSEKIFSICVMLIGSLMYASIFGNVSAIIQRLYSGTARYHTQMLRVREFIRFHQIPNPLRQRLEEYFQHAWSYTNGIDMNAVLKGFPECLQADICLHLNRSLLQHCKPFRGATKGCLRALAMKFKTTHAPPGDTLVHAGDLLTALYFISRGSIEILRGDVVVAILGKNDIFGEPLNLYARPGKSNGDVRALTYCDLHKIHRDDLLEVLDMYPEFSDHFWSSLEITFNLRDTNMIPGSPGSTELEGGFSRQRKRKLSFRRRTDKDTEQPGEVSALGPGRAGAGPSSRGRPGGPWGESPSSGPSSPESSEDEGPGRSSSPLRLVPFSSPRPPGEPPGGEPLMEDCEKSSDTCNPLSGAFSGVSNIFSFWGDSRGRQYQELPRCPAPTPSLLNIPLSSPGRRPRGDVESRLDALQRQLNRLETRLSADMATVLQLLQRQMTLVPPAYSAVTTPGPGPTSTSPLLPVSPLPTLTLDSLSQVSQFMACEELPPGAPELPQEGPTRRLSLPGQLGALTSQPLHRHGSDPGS

Row | Compound | hERG current change (%, negative = inhibition) at 10uM
1 | COc1ccc(C(=O)N2CCC(n3nnc4cc(F)ccc43)CC2)cc1OC | -61.6%
2 | O=S(=O)(c1ccccc1)c1nc(NCc2ccccc2)sc1Cl | -9.88%
3 | Cc1cc(=O)oc(C)c1C(=O)NCc1ccccc1 | 11.2%
4 | COc1ccc(C2/C(=C(\O)c3ccc4c(c3)OCCO4)C(=O)C(=O)N2Cc2ccco2)c(OC)c1 (stereo not drawn) | -9.64%
5 | COc1ccc(CC(=O)Nc2cccc(-c3ccc4nnc(C)n4n3)c2)cc1OC | -0.118%
6 | CC1(C)C2CCC1(C)C(OC(=O)C[n+]1ccccc1N)C2.[Br-] (stereo not drawn) | -35.3%
7 | O=C(NC1CCCCC1)c1cc([N+](=O)[O-])ccc1N1CCCCC1 | -17%
8 | COc1ccccc1C(=O)Nc1c(C(=O)N2CCN(C)CC2)oc2ccccc12 | -45.2%
9 | COc1ccc(F)cc1CN1CCN(c2ncnc3scc(-c4ccccc4)c23)CC1 | -41.6%
10 | OCCC1CN(Cc2cccn2-c2ncccn2)CCN1Cc1ccccc1 (stereo not drawn) | -64.2%
11 | CN(CC(=O)O/N=C(\N)c1ccc([N+](=O)[O-])cc1)S(=O)(=O)c1ccc2ccccc2c1 | -12.6%
12 | CC(=O)N1CCN(c2ccc(NC(=O)c3ccc(N4CCCC4)c([N+](=O)[O-])c3)cc2Cl)CC1 | -12.4%
13 | O=C(CSc1nnc(-c2ccccc2F)o1)N1CCNC1=O | -32.1%
14 | COc1ccc(-n2c(Cc3cccn3C)nnc2SCC(=O)Nc2cc(C)cc(C)c2)cc1 | -52.4%
15 | COc1ccc(OCCSc2nnc(CCNC(=O)c3ccc(OC)cc3)n2C)cc1 | -6.83%
16 | O=C(O)CCC(=O)N1N=C(c2cccs2)CC1c1cccc([N+](=O)[O-])c1 (stereo not drawn) | 20%
17 | CCc1ccc2c(CN(C)Cc3ccc(OC(F)F)c(OC)c3)cc(=O)oc2c1 | -72.5%
18 | Cc1ccc(S(=O)(=O)CCC(=O)OCC(=O)N2c3ccccc3CC2C)cc1 (stereo not drawn) | 13%
19 | CC(NC(=O)CCNC(=O)c1ccc(Br)cc1)c1ccc(S(N)(=O)=O)cc1 (stereo not drawn) | 15.3%
20 | COc1cccc(CNCCc2c[nH]c3ccccc23)c1OCc1ccccc1.Cl | -47%
21 | CN(Cc1nc2ccc(F)cc2[nH]1)Cc1nc(CC2CC2)no1 | -12.3%
22 | COc1cc(CC(=O)O)ccc1OCc1ccccc1 | 4.35%
23 | COc1ccc(C2=NS(=O)(=O)N(C)C(C(=O)N3CCCCC3)=C2)cc1OC | -4.54%

Row | Compound | hERG current change (%, negative = inhibition) at 10uM
24 | CCN(CC)CCn1c(NS(=O)(=O)c2ccc(C)cc2)nc2ccccc21 | -51%
25 | COc1ccccc1NC(=O)CN1CCC(n2nnc3cc(F)ccc32)CC1 | -55.4%
26 | Cc1c(C(=O)N(Cc2cccs2)C2CCS(=O)(=O)C2)oc2ccccc12 (stereo not drawn) | -50.2%
27 | CCOC(=O)Cn1c2c(c(=N)c3ccccc31)CCC2.Cl | 4.06%
28 | CC(=O)/C(=N\Nc1ccc(C)cc1)Sc1nncn1C | -12.8%
29 | O=C(O)c1ccc(S(=O)(=O)N2CCC3(CC2)CC(=O)c2ccccc2O3)cc1 | 11.5%
30 | CNC(=O)c1ccsc1NC(=O)c1ccc(Cl)s1 | -0.512%
31 | CC1SCC(NC(=O)c2ccc(Cl)cc2)CS1 (stereo not drawn) | -0.992%
32 | CCOC(=O)c1cnc2c(C)cccc2c1Nc1ccc(N2CCOCC2)cc1 | 8.24%
33 | CCOc1ccc(-c2cc(N)n(S(=O)(=O)c3ccc(OC)cc3)n2)cc1 | 10.7%
34 | c1ccc(Cn2nnnc2C(c2ccccc2)N2CCN(c3nc4ccccc4s3)CC2)cc1 (stereo not drawn) | -11.7%
35 | Cn1c(N2CCN(S(=O)(=O)c3ccc(Cl)cc3)CC2)nc2ccccc21 | -34%
36 | CC(C)CC(=O)Nc1ccccc1N1CCN(C(=O)c2ccccc2)CC1 | -17.7%
37 | CCc1ccccc1N(CC(=O)N1CCN(c2ccccc2F)CC1)S(C)(=O)=O | 0.701%
38 | COc1ccc(CNCCc2ccc([N+](=O)[O-])cc2)c(OC)c1OC.O=C(O)C(=O)O | -68.9%
39 | OCCN(Cc1ccccc1)Cc1ccc(C(F)(F)F)cc1 | -3.33%
40 | Cc1cc(C)nc(SC2CCCCC2NS(=O)(=O)c2ccc(Cl)cc2)n1 (stereo not drawn) | -14.7%
41 | O=C(CSc1ccccc1)N1CCCC(N2CCN(c3ccc(F)cc3)CC2)C1 (stereo not drawn) | -75.3%
42 | O=[N+]([O-])c1cccc(S(=O)(=O)N/N=C/c2ccc(O)cc2)c1 | 1.14%
43 | Cc1ccc(S(=O)(=O)N2CCCCC2)cc1C(=O)N(C)CCOc1ccccc1 | -48%
44 | COc1ccc(OC)c(S(=O)(=O)N2CCC(C(=O)N3CCCCCC3)CC2)c1 | 5.45%
45 | CC1CCC(NS(=O)(=O)c2ccc(N3CCCC3=O)cc2)CC1 (stereo not drawn) | 1.51%
46 | Cl.OC(c1ccccc1)(c1ccccc1)C1CN2CCC1CC2 (stereo not drawn) | -45.2%

Row | Compound | hERG current change (%, negative = inhibition) at 10uM
47 | O=C(c1sc2ccccc2c1Cl)N1CCN(c2ncccn2)CC1 | -9.78%
48 | O=C(CCN1CCN(c2ccccc2)CC1)Nc1cccc(Br)c1 | -61.4%
49 | COc1ccc(-c2[nH]c3ccccc3c2SCCNC(=O)c2cc3ccccc3oc2=O)cc1 | -0.175%
50 | O=C(c1ccccc1)N1CCN(Cc2cccc(Oc3ccccc3)c2)CC1 | -50.1%
51 | CSc1ccc(CNCC(O)c2ccccc2)cc1.Cl (stereo not drawn) | -55%
52 | Cc1cccc(Nc2nc(NCc3ccco3)nc(N)c2[N+](=O)[O-])c1 | 10.6%
53 | CCOc1ccc(-c2nc(N)ncc2Oc2cccc(OC)c2)c(O)c1 | 6.7%
54 | O=C1C=C(c2ccc(F)cc2OCc2ccccc2)C[C@@H](c2ccc(Cl)cc2)C1 | 6.91%
55 | CCc1c(C)nc2ncnn2c1N1CCCC(C(=O)NCCc2ccc(OC)cc2)C1 (stereo not drawn) | -19.6%
56 | O=S(=O)(Nc1ccccc1F)c1ccc(Cl)nc1 | 5.63%
57 | COCCN(C/C=C/c1ccccc1)C/C=C/c1ccccc1 | -69.4%
58 | OCC1(Cc2ccccc2)CCCN(Cc2c[nH]c3ccccc23)C1 (stereo not drawn) | -27%
59 | O=C(O)c1c(NC(=O)c2cccc3ccccc23)sc2c1CCC2 | 5.11%
60 | CCCCn1c(=N)c(S(=O)(=O)c2ccc(Br)cc2)cc2c(=O)n3cccc(C)c3nc21 | 13%
61 | O=C(N/C(=C/c1cccc([N+](=O)[O-])c1)C(=O)N1CCOCC1)c1ccc(Br)cc1 | -46.6%
62 | Cl.ClC(CCN1CCN(Cc2ccccc2)CC1)c1ccccc1 (stereo not drawn) | -20.6%
63 | CCC(C)n1c(SCC(=O)/C(C#N)=C(\C)N)nc2ccccc2c1=O (stereo not drawn) | -15.3%
64 | Cc1cccc(N2CCN(C(=O)c3cc4c(=O)n(C)c5ccccc5c4n3C)CC2C)c1 (stereo not drawn) | -16%
65 | COc1ccc(-[n+]2c(C)cc(/C=C3\Sc4ccccc4N3C)cc2C)cc1.[I-] | -60.2%
66 | CCCN(CCC)CCCNC(=O)c1cc2c(-c3ccc(OC)c(OC)c3)nn(C)c2s1 | -6.94%
67 | C=CCn1cc(C(=O)OC)c(=O)c2cc(S(=O)(=O)N3CCCCCC3)ccc21 | -0.223%
68 | CCN(CC)CCCN1C(=O)C(=O)/C(=C(/O)c2ccc3c(c2)OCCO3)C1c1ccco1 (stereo not drawn) | -6.06%
69 | CCn1c(SCC(=O)NCCc2ccc(Cl)cc2)nnc1-c1cccs1 | -75.8%

Row | Compound | hERG current change (%, negative = inhibition) at 10uM
70 | Cc1ccc(C(C)NC(=O)Cc2cccs2)cc1C (stereo not drawn) | -44.2%
71 | COC(=O)c1ccccc1NC(=O)CSc1nnc(-c2cccc(NC(C)=O)c2)n1C | -3.68%
72 | CC(C(=O)OCC(=O)c1ccc([N+](=O)[O-])cc1)N1C(=O)C2C3CCC(C3)C2C1=O (stereo not drawn) | -54%
73 | CCN(CC)CCCn1c(=S)[nH]c2cc(Cl)ccc2c1=O | -68.7%
74 | CC(=O)c1ccc(N2CCN(C(=O)c3ccc4c(c3)OCO4)CC2)cc1 | -45.4%
75 | N#Cc1ccc(OCc2cccc(S(=O)(=O)N3CCOCC3)c2)cc1 | -82.1%
76 | COc1ccc(NC(=O)CCc2nnc3ccc(NCc4ccco4)nn23)cc1 | 1.15%
77 | COc1ccc(N(C(=O)c2cccnc2)S(=O)(=O)c2cc(OC)ccc2OC)cc1 | -21.8%
78 | COc1ccc(C(=O)Nc2cccc(-c3nnc(-c4ccco4)o3)c2)cc1 | -37.4%
79 | COc1ccc(CCN(C)Cc2ccc(OCc3ccccc3)c(OC)c2)cc1OC | -74.3%
80 | COc1cnn(-c2ccc([N+](=O)[O-])cc2)c(=O)c1Cl | -2.52%
81 | CNc1nc(-c2ccc3c(c2)CCN3C(=O)CC(C)(C)C)c(C)s1 | 38%
82 | CCC(=O)N/N=c1/sc2ccccc2n1C | 13.9%
83 | Cc1ccc(CNC(=O)c2ccc(N3CCc4ccccc43)c([N+](=O)[O-])c2)cc1 | 3.31%
84 | CC(=O)Nc1ccc(S(=O)(=O)NCc2ccc(C(=O)NCCCN3CCC(C)CC3)cc2)cc1 | 19.7%
85 | COc1cccc(CN2C(=O)CCC2(C)C(=O)NC2CCCCC2)c1 (stereo not drawn) | 12.9%
86 | CCC(Oc1ccccc1)C(=O)Nc1ccccc1C(=O)N1CCN(C)CC1 (stereo not drawn) | 0.0528%
87 | CS(=O)(=O)c1ccc(N2CCN(C3CC(=O)NC3=O)CC2)cc1 (stereo not drawn) | 13.1%
88 | CCCN1CCc2c(sc(NC(=O)C3CCN(S(=O)(=O)c4cccs4)CC3)c2C(N)=O)C1.Cl | -61.3%
89 | O=C(C1=C[C@H](C2CCCCC2)C[C@H](OCCCCO)O1)N1CCN(Cc2ccc3c(c2)OCO3)CC1 | -56.5%
90 | COc1ccccc1N1CCN(C(=O)c2ccc(Cn3c(=S)[nH]c4cc5c(cc4c3=O)OCO5)cc2)CC1 | 21.3%
